An excerpt weighted towards active compounds, which were near 0.39% of everything screened.
Tb PFK inh-1: blocks T. brucei phosphofructokinase; T. brucei PFK, ADP-Glo luminescence; Potency, µM (highest dose often 57.5 µM), inactives show at the top dose activity, negative = inhibition, actives largely listed as inhibitors; 330,000 compounds, 0.17% hits; AID 485367;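 also: 0% = uninhibited 1x PFK enzyme wells and -100% = no-enzyme wells; nearly all actives have a fitted effect of over 60% in size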
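Luminescent ADP detection (ADP-Glo, two-step: ATP depletion then ADP-to-ATP conversion for luciferase) reported PFK activity after 45 min room-temperature reaction of 1.25 nM enzyme with 0.5 mM F6P and 0.1 mM ATP at pH 8.0.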
p53 reactivator: re-activators of mutant p53 | H1299 p53-A138V BP100-luciferase reporter, luminescence, 24 h | Potency, µM (top dose mostly 92.2 µM), inactives show at the highest dose activity change, positive = activation, hits mostly activators | 320,000 compounds, 0.063% hits | AID 504706; also: % of control where 0% means no effect; nearly all actives have a fitted effect of over 45% in size
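H1299 (p53-null), stable ts p53-A138V + BP100-Luc; 1000 cells/well, Opti-MEM/10% FBS; cpd 4 pt, 1:5; 24 h, 37 deg C, 5% CO2; detection reagent 10 min RT; luminescence.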
GLS inhibitor: inhibitors of human glutaminase (GLS); 410,000 compounds, 0.21% hits; Potency, µM (series often up to 45.5 µM), without a hit: top-dose activity change, negative = inhibition, usual class: inhibitors; GLS enzymatic activity, qHTS titration; O94925; also: % is scaled to controls: 0 for no effect and ±100 for the full control effect
Target sequence (O94925 whole entry, looked up): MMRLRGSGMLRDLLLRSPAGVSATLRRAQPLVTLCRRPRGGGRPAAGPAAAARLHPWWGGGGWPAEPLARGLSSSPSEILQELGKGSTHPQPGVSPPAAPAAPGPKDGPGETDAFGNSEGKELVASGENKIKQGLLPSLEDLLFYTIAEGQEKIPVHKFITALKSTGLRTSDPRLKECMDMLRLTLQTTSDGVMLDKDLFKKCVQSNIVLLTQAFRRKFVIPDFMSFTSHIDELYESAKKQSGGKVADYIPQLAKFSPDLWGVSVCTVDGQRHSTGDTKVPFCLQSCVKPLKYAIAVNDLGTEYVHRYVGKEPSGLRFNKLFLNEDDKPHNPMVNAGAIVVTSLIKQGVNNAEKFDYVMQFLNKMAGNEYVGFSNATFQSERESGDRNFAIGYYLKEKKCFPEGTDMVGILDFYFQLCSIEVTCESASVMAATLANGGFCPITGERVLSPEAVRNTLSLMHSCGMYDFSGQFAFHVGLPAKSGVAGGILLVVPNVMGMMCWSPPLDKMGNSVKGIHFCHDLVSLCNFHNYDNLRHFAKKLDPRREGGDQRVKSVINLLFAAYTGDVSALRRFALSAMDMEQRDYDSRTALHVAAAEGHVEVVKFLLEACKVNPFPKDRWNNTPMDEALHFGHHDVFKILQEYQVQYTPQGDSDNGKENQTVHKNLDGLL
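hKGA in 45 mM KH2PO4 pH 8.2, 0.02% Tween-20 with pin-transferred compounds; 1 mM L-glutamine (stock) plus glutamate oxidase/HRP/Amplex Red coupling added. Fluorescence read initially and after 30 min at RT.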
USP2a block: USP2a (human) protease inhibition. 330,000 compounds, 0.01% hits. USP2 core, Ub-CHOP2 coupled fluorogenic reporter, 485/531. Potency, µM (highest dose often 38.3 µM), for the others: at the top dose activity change, negative = inhibition, most hits filed as inhibitors. AID 463254. O75604;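 also: plate controls were DMSO wells for no effect and full inhibition by NEM control for full effect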
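USP2 core (10nM final) preincubated 30min RT with compound in 20mM Tris-HCl pH 8.0, 2mM CaCl2, 2mM beta-mercaptoethanol, 0.05% CHAPS; 25nM Ub-CHOP2 plus 25nM reporter substrate added, fluorescence (Ex485/Em531) read after 60min.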
Tb PFK KinaseGlo: inhibits T. brucei PFK measured by ATP depletion. Tb PFK enzyme, ATP depletion, Kinase-Glo Plus luminescence. Potency, µM (titrated, usually from 57.5 µM), for inactives: at the top dose inhibition. AID 504636. shares compounds with Tb PFK inh-1. 1,100 compounds, 47% hits; calls by dose curve; also: nearly all actives have a fitted effect of over 60% in size
Tb PFK inh-2: T. brucei PFK enzyme inhibition, hit validation. shares compounds with Tb PFK inh-1. purified T. brucei PFK, ADP-Glo luminescence, 45 min. Potency, µM (doses to about 57.5 µM), without a hit: at the highest dose activity change, negative = inhibition, actives largely listed as inhibitors. 1,100 compounds, 41% hits. AID 504637;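 also: plate controls were full PFK enzyme control for no effect and no enzyme control for full effect; nearly all actives have a fitted effect of over 60% in size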
* hit, by the source's call; ? = inconclusive; / = not tested or not shown. Unless noted, calls follow the shape of the dose curve; as a rule, active = well fitted curve in the direction sought with a large enough effect; inconclusive = small, poorly fitted or top-dose-only effect, or another doubt; inactive = no such curve, though single readings can be large; an effect the other way counts as inactive or inconclusive. Potency is read from the fitted curve at half-maximal effect.

SMILES	Tb PFK inh-1	p53 reactivator	GLS inhibitor	USP2a block	Tb PFK KinaseGlo	Tb PFK inh-2
Cc1cccc(-n2c(-c3ccco3)nc3ccccc3c2=O)n1	8%	2%	-2%	1%	/	/
CC(CO)NC(=O)C1C=C2c3cccc4[nH]cc(c34)CC2N(C)C1 (stereo not given)	/	/	17%	/	/	/
CCNc1nc(NCC)n2c(SCC(=O)Nc3ccc(CC)cc3)nnc2n1	21µM*	-7%	6%	3%	17µM*	17µM*
CCc1nnc(NS(=O)(=O)c2ccc(NC(=O)COc3ccc(Cl)c(C)c3)cc2)s1	5.4µM*	-4%	-1%	-2%	2.4µM*	7.6µM*
O=C(N=Nc1c(O)[nH]c(=O)[nH]c1=O)C1COc2ccccc2O1 (stereo not given)	-4%	1%	6%	0%	/	/
Cc1cccc(C)c1-n1nnnc1C(c1ccccc1OC(F)(F)F)N1CCC(n2c(=O)[nH]c3ccccc32)CC1 (stereo not given)	/	/	-3%	/	/	/
CCN(CC)c1ccc(/C=C2/C(=O)NC(=O)N(CC3CCCO3)C2=O)cc1 (stereo not given)	-6%	0%	16%	2%	/	/
COC(=O)C(O)(c1ccc(NC(=O)c2ccccc2)cc1)C(F)(F)F (stereo not given)	12%	9%	1%	2%	/	/
CC1CCN(C(=O)COC(=O)c2cn(C)c3ccccc23)CC1	-7%	1%	0%	4%	/	/
Cc1cc(C)c(OCC(=O)Nc2cc(C(=O)O)cc(C(=O)O)c2)cc1C	21µM*	-1%	0%	3%	8.5µM*	19µM*
O=c1n(Cl)c(=O)n(Cl)c(=O)n1Cl	/	/	11%	/	/	/
CCOC(=O)c1c(/N=C/C2C(=O)NC(=S)NC2=O)sc2c1CCC2	5%	-6%	0%	10%	/	/
Cc1cccc(CNCCc2ccccc2)n1	0%	3%	10%	1%	/	/
O=C(O)CCN1C(=O)c2ccc(NC(=O)CSc3ccc(Cl)cc3)cc2C1=O	?	/	-8%	3%	?	?
CC(=O)NS(=O)(=O)c1ccc(NC(=O)CSc2ccc(Cl)cc2)cc1	30µM*	-1%	3%	2%	13µM*	30µM*
O=C1CCCCC1CN1CCCCC1 (stereo not given)	/	/	3%	/	/	/
NCCc1c[nH]c2ccc(F)cc12	?	-4%	/	1%	?	?
COc1ccccc1-c1nn2c(=O)cc(CN3CCN(C(=O)COc4ccccc4Cl)CC3)nc2s1	/	/	7%	/	/	/
COc1ccc(/C=N/NC(=O)Cc2ccc(Cl)cc2)cc1OC	?	0%	6%	-2%	?	?
O=[N+]([O-])c1ccc(CSc2nnc(-c3cnccn3)o2)cc1	24µM*	18%	0%	3%	?	?
Cc1ccc(-c2ccc(C3C(C#N)=C(N)Oc4n[nH]c(C)c43)o2)cc1 (stereo not given)	?	-11%	2%	-1%	?	-17%
C=CCc1cc(OC)c(O)c(C(=O)NCCO)c1	/	/	59%	/	/	/
O=C1NC(=S)SC1=Cc1ccc(N(CCCl)CCCl)cc1	/	/	4%	/	/	/
C[C@]12C[C@H](O)[C@@H](O)CC1=CCC1C2CC[C@@]2(C)C1CC[C@@H]2O (stereo not given in full)	0%	10%	-15%	-1%	/	/
CCN(CC)c1ccc(CNCCc2ccc(F)cc2)cc1	-2%	15%	10%	0%	/	/
CC(=O)c1c(C)nc(-c2ccc(Cl)cc2)nc1N	?	7%	-6%	2%	?	?
N#Cc1ccc(OCC(=O)Nc2ccc(S(=O)(=O)N3CCOCC3)cc2)cc1	12µM*	-5%	5%	-1%	12µM*	30µM*
C[C@@H]1NCCc2cc(O)c(O)cc21	?	-8%	-22%	3%	8.5µM*	?
N#CC1(N2CCCCC2)CCCCC1	/	/	4%	/	/	/
CCN1CCN(C(=O)COc2ccc(S(=O)(=O)Nc3ccc(Cl)cc3)cc2)CC1	0%	11%	19%	2%	/	/

From PubChem
